Assay results from the supplement of paper PMC13380429.

Experiments:
[1] = system: Vero E6 infected with SARS-CoV-2; assay: inhibition of SARS-CoV-2 cytopathic effect; higher = more antiviral protection, active = above 15; conditions: 48 h
[2] = system: Vero E6 infected with SARS-CoV-2; assay: morphology score (similarity to uninfected cells); higher = more like uninfected cells; conditions: 24 h

CC1(C)CC(=O)C(C2C3=C(CC(C)(C)CC3=O)Oc3ccccc32)C(=O)C1 (configuration not stated)
inactive: inhibition of SARS-CoV-2 cytopathic effect ([1]; 1 nM) -0.63% | inhibition of SARS-CoV-2 cytopathic effect ([1]; 8.33 nM) 0.77% | inhibition of SARS-CoV-2 cytopathic effect ([1]; 100 nM) -0.14% | inhibition of SARS-CoV-2 cytopathic effect ([1]; 833.33 nM) 1.93% | inhibition of SARS-CoV-2 cytopathic effect ([1]; 10000 nM) -2.4%

C=C[C@@H]1C[C@]1(NC(=O)[C@@H]1C[C@@H](Oc2ncc(OC)c3ccc(Cl)cc23)CN1C(=O)[C@@H](NC(=O)OC(C)(C)C)C(C)(C)C)C(=O)NS(=O)(=O)C1CC1 [asunaprevir]
inactive: inhibition of SARS-CoV-2 cytopathic effect ([1]; 1 nM) -0.2% | inhibition of SARS-CoV-2 cytopathic effect ([1]; 8.33 nM) 0.38% | inhibition of SARS-CoV-2 cytopathic effect ([1]; 100 nM) 3.96% | inhibition of SARS-CoV-2 cytopathic effect ([1]; 833.33 nM) 2.81% | inhibition of SARS-CoV-2 cytopathic effect ([1]; 10000 nM) -1.88%

C[S+](CC[C@H](N)C(=O)O)C[C@H]1O[C@@H](n2cnc3c(N)ncnc32)[C@H](O)[C@@H]1O (some centres not stated) [ademetionine]
inactive: inhibition of SARS-CoV-2 cytopathic effect ([1]; 1 nM) -2.98% | inhibition of SARS-CoV-2 cytopathic effect ([1]; 8.33 nM) -1.8% | inhibition of SARS-CoV-2 cytopathic effect ([1]; 100 nM) -2.58% | inhibition of SARS-CoV-2 cytopathic effect ([1]; 833.33 nM) -0.06% | inhibition of SARS-CoV-2 cytopathic effect ([1]; 10000 nM) 0.19%

CN(CCc1ccc(Cl)c(Cl)c1)CCN1CCCC1
inactive: inhibition of SARS-CoV-2 cytopathic effect ([1]; 1 nM) -1.5% | inhibition of SARS-CoV-2 cytopathic effect ([1]; 8.33 nM) -0.54% | inhibition of SARS-CoV-2 cytopathic effect ([1]; 100 nM) 2% | inhibition of SARS-CoV-2 cytopathic effect ([1]; 833.33 nM) 3.84% | inhibition of SARS-CoV-2 cytopathic effect ([1]; 10000 nM) -1.25%

OC[C@H]1O[C@@H](Oc2cc(O)cc(/C=C/c3ccc(O)cc3)c2)[C@H](O)[C@@H](O)[C@@H]1O [polydatin]
inactive: inhibition of SARS-CoV-2 cytopathic effect ([1]; 1 nM) -1.01% | inhibition of SARS-CoV-2 cytopathic effect ([1]; 8.33 nM) -1.06% | inhibition of SARS-CoV-2 cytopathic effect ([1]; 100 nM) 1.77% | inhibition of SARS-CoV-2 cytopathic effect ([1]; 833.33 nM) 9.49% | inhibition of SARS-CoV-2 cytopathic effect ([1]; 10000 nM) 2.31%

C[C@]12CC[C@H](O)CC1=CC[C@@H]1[C@@H]2CC[C@]2(C)C(=O)CC[C@@H]12 (10 µM)
0.0986: morphology score [2]
